In the library only some 10% were active in any assay of this set; here they are far more common.
PLK1 PBD inh: qHTS for Inhibitors of PLK1-PDB (polo-like kinase 1 - polo-box domain): Primary Screen; Potency, µM, actives largely listed as inhibitors; AID 720504, 2013; 360,000 compounds, 2.8% hits; Serine/threonine-protein kinase PLK1 (Homo sapiens), P53350; Plk1 PBD binding of FITC phosphopeptide, fluorescence polarization; further: series mostly up to about 57 µM; nearly all actives have a fitted effect of over 65% in size
Sfp PPTase inh: qHTS Assay for Inhibitors of Bacillus subtilis Sfp phosphopantetheinyl transferase (PPTase); AID 1490, 2009; Potency, µM, actives largely listed as inhibitors; Biochemical Sfp PPTase activity, qHTS; 4'-phosphopantetheinyl transferase ffp (Bacillus subtilis), Q9F4F7; 310,000 compounds, 3.5% hits;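 further: the enzyme is Sfp with the accession as filed and its product quenches rhodamine fluorescence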
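Sfp 15 nM + cpd, 15 min RT; start w/ rhodamine-CoA 5 uM, BHQ-2-YbbR 12.5 uM (final); 50 mM Hepes pH 7.6, 10 mM MgCl2, 0.01% NP-40, 0.01% BSA; read 525/598 nm at 0 and 30 min.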
Mm-Cpn inhibitor: Inhibitors of TCP-1 ring complex (TRiC) of Methanococcus maripaludis (MmCpn): qHTS; Chaperonin Mm-Cpn (Methanococcus maripaludis); purified Mm-Cpn ATPase, ADP Transcreener TR-FRET; AID 504842, 2011; Potency, µM (top dose mostly 76.9 µM), usual class: inhibitors; 330,000 compounds, 0.031% hits; further: nearly all actives have a fitted effect of over 80% in size
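25 nM Mm-CPN + cpd, 10 min 37°C; + 10 uM ATP, 30 min 37°C; buffer 30 mM Tris pH 7.4, 100 mM KCl, 5 mM MgCl2, 1 mM DTT; Transcreener ADP HTRF detection 30 min RT.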
CCT chaperon mod: High-Throughput Screening for Modulators of Cytosolic Chaperonin Activity; 360,000 compounds, 0.3% hits; activity change, % (concentration not given with the values), hits read low; AID 651819, 2012; purified chaperonin ATPase assay, HTRF ADP detection, 30 min; in the data active means activity change below about -30%
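First, chaperonin was dispensed at 40 nM or 20 nM final depending on batch activity. Next, compounds were pinned at 76 uM and ATP added at 10 uM. After 30 min at 37 °C, ADP detection reagents ran 30 min at ambient temperature.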
G9a inh: qHTS Assay for Inhibitors of Histone Lysine Methyltransferase G9a | G9a H3K9 monomethylation, AlphaScreen, 2 h | Potency, µM (titrated, usually from 102 µM), hits mostly inhibitors | 350,000 compounds, 8.8% hits; further: nearly all actives have a fitted effect of over 75% in size
Target sequence (Q96KQ7 913-1193 limits assumed): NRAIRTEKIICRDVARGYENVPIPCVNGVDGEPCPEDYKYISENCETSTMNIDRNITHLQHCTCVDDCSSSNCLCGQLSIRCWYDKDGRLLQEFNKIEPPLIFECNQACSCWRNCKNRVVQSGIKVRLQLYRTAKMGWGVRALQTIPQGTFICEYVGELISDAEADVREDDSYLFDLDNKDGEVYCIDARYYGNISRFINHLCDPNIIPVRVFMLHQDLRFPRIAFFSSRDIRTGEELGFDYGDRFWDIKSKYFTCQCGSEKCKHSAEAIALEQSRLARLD
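Enzyme 20 nM + cpd, 15 min RT; add b-H3K9 pep 500 nM / SAM 20 uM; 2 h RT; anti-H3K9me1 Ab 0.5 ug/mL + SA donor / anti-rabbit acceptor beads 20 ug/mL each, 10 min; AlphaScreen read.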
VDR inh: Inhibitors of the vitamin D receptor (VDR): qHTS; Vitamin D3 receptor (Homo sapiens), P11473; AID 504847, 2011; Potency, µM, usual class: inhibitors; 400,000 compounds, 0.93% hits; VDR-SRC2-3 peptide fluorescence polarization, 2 h
Target sequence (P11473 whole entry, looked up): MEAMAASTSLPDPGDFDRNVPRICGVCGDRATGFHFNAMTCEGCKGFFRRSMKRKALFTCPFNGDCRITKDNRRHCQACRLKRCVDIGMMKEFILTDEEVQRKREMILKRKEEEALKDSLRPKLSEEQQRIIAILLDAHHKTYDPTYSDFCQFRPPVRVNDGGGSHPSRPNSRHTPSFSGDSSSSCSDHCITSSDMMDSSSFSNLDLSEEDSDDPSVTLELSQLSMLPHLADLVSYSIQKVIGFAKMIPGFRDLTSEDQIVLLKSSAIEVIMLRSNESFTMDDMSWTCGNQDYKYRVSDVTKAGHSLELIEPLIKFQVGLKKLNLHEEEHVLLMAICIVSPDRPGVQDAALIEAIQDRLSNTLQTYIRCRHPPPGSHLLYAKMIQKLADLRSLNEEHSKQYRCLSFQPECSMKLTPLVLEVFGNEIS
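VDR–SRC2-3 interaction, FP format. Cmpds 23 nl via pintool, brief spin, 2 h ambient incubation.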
Hits are given with their value; - = inactive; ? = inconclusive; . = not tested or not shown; ! = not active in a repeat; [ ] = remark or other dose. Unless noted, the call rests on the fitted dose curve; in most records, active means well fitted curve in the direction sought with a large enough effect; inconclusive means small, poorly fitted or top-dose-only effect, or another doubt; inactive means no such curve, though single readings can be large; an effect the other way counts as inactive or inconclusive.

SMILES	PLK1 PBD inh	Sfp PPTase inh	Mm-Cpn inhibitor	CCT chaperon mod	G9a inh	VDR inh
CC1(C)C(=O)N(CC(=O)Nc2ccc(Br)cc2F)c2ccccc21	.	.	.	.	-	-
CC1(C(=O)NC2CCCCC2)Cc2ccccc2C(=O)N1Cc1ccccc1Cl (configuration not stated)	.	.	.	.	-	-
N#CC1=C(N2CCCCC2)c2cc3c(n2C1=O)CCCC3	-	-	-	-	45µM	-
C[C@@]1(C(NC(=O)c2ccccc2)c2ccc(-c3ccccc3)cc2)C[C@H]1C1CCCCC1 (some centres not stated)	.	-	.	.	.	.
CC(C)Oc1cccc(C(=O)Nc2ccc3oc(-c4ccccc4)nc3c2)c1	.	.	.	.	-	-
CCOc1ccccc1NC(=O)c1c(NCc2ccc(C)o2)sc2c1CCCCC2	.	.	.	.	5.01µM	-
COc1ccc(NS(=O)(=O)c2ccc3c(c2)CCCN3C(=O)C2CCC2)cc1OC	.	.	.	.	-	-
O=c1[nH]c(=S)[nH]c2nc(-c3cccs3)cc(C(F)(F)F)c12	-	-	-	-	79µM	-
Cc1cc(/C=C2/NC(=O)N(Cc3ccccc3F)C2=O)c(C)n1C	29.9µM	-	-	-	?	-
COc1ccc(C)cc1Nc1n[n+](C)c(-c2ccc(O)cc2O)s1	-	-	-	-	18µM	-
Cc1cccc(CNc2cc(-c3ccccc3C)ncn2)c1	.	-	.	.	.	?
O=C1NCC(COCc2ccccc2)O1 (configuration not stated)	-	-	-	-	-[12.7 µM]	-
COc1ccc(N=Nc2ccc(N)nc2N)cc1	-	-	-	-	28µM	-
CCCCCCCCCCCCC/C=C/[C@@H](O)[C@@H](N)CO	-	79µM!	-	-	-	-
O=C1C=CC2(OCCCO2)C(Br)=C1CO	.	-	.	.	.	?
CN(CCCOc1ccccc1F)Cc1ccccc1	-	-	-	-	7.94µM	-
CCOc1ccc(N(c2nc(-c3ccc(OC)c(OC)c3)no2)c2nc(-c3ccc(OC)c(OC)c3)no2)cc1	.	.	.	.	-	-
COc1cccc(Sc2nc(N(C)C)ncc2S(=O)(=O)c2ccc(Cl)cc2)c1	.	.	.	.	.	-
Cc1ccc(-c2n[nH]c(=S)n2/N=C/c2ccc(C(=O)O)cc2)cc1	-	?	-	-	3.2µM	-
COc1cccc(/C=c2\sc3nc(-c4cccs4)nn3c2=O)c1OC	-	-	-	-	-	-
c1nc(NC2CCNCC2)c2cc(-c3ccoc3)ccc2n1	.	-	.	.	-[0.501 µM]	20µM
CC(C)(C)c1ccc(C(=O)NNc2ncnc3c2cnn3-c2ccccc2)cc1	.	.	.	.	-	-
Cc1ccn2cc(CCNC(=O)COc3ccccc3)nc2c1	12µM	-	-	-	-	?
CCCCOc1cccc(C(=O)N(Cc2ccc(N(C)C)cc2)C2CCS(=O)(=O)C2)c1 (configuration not stated)	.	.	.	.	-	-
CC(C)n1cnc2c(=S)nc[nH]c21	-	8.9µM	-	-	0.79µM	-
SMILES	PLK1 PBD inh	Sfp PPTase inh	Mm-Cpn inhibitor	CCT chaperon mod	G9a inh	VDR inh
Cc1ccc(C(=O)N/N=C2\SCC(=O)N2c2cc(C)ccc2C)cc1	-	70.8µM	-	-	-	-
CCN(CC)S(=O)(=O)c1cc([N+](=O)[O-])ccc1NNC(=O)Nc1ccc(F)cc1	-	44.7µM	-	-	?	-
Fc1ccccc1NC(=S)Nc1cccc2cnccc12	29.9µM	22.4µM	-	-	17.8µM	?
CC(C)C1Oc2cc3oc(=O)ccc3cc2C1=O (configuration not stated)	-	-	-	-	79.4µM	-
CCN1CCN(CCn2c(=S)[nH]c3cc4c(cc3c2=O)OCO4)CC1	-	-	-	-	-[12.7 µM]	-
Cc1ccc(-n2c(C)cc(C(=O)CSc3nnnn3C)c2C)cc1	-	?	-	-	14µM	-
COc1ccc(N2CCN(S(=O)(=O)CCNC(=O)c3ccc(OC(C)C)cc3)CC2)cc1	.	.	.	.	-	-
COc1cc(/C=C2\SC(=S)N(CCC(=O)Nc3ccccn3)C2=O)cc(OC)c1OC	-	-	-	-	7.9µM	?
COc1ccc(NC(=O)CN(C)C(=O)c2ccc(N3CCCCCC3)c([N+](=O)[O-])c2)cc1	-	.	-	-	50µM	-
O=c1c(-c2ccccc2)nc2cnc(N3CCOCC3)nc2n1Cc1cccs1	.	-	.	.	-[0.501 µM]	-
COCCN1Cc2cc3cc(C)ccc3nc2SC1=Nc1cccc(OC)c1	-	-	-	-	-	-
COc1ccc(C(=O)Oc2ccc(/C=N/Nc3ccc(Cl)c(C(=O)O)c3)cc2OC)cc1	?	-	-	-	35µM	-
CCOC(=O)c1c(NC(=O)Nc2ccc(Cl)cc2)sc(C)c1C	-	-	-	-	-[0.501 µM]	-
CCCN(CCC)C(=O)CC(c1ccc(F)cc1)c1ccco1 (configuration not stated)	?	-	-	-	45µM	?
COc1ccc(Nc2nc(S(=O)(=O)c3ccc(C)cc3)c(Cl)s2)cc1	-	-	-	-	44.7µM	-
O=C(CN1C(=O)C2(SCC(=O)N2c2cccc(Cl)c2)c2ccccc21)NCc1ccccc1 (configuration not stated)	.	.	.	.	-	-
CCC(=O)N1c2ccccc2CC1C(=O)NCc1cccc(C)c1 (configuration not stated)	.	.	.	.	-	-
COC(=O)c1sc(-c2ccc(Cl)cc2)cc1N	-	-	-	-40.1	-	-
COc1ccc(NC(=O)C(Cc2ccccc2)n2cccc2)cc1 (configuration not stated)	-	-	-	-	-	-
CCCn1cnc2cc(NCc3ccccn3)ccc21	-	-	-	-	10µM	-
CC1(c2ccccc2)CC(C)(C)N(C(=O)c2cccc(Cl)c2)c2ccccc21 (configuration not stated)	.	.	.	.	-	-
COCCNc1oc(Cc2cccc3ccccc23)nc1C#N	-	-	-	-	79µM	-
CC(=O)OC1C=C[C@]2(C)C(CC(OC(C)=O)[C@@]3(C)C4=CC(=O)OC(c5ccoc5)[C@]4(C)CCC23)C1(C)C (some centres not stated)	.	-	.	.	-[2.33 µM]	56µM
Cc1ccc(NC(c2ccc(Cl)cc2)c2nnc(-c3cccc(F)c3)o2)cc1C (configuration not stated)	.	.	.	.	-	-
CN(C(=O)CCc1ccccc1F)C1CCCN(Cc2ccccc2F)C1 (configuration not stated)	3.4µM	-	-	-	-[0.501 µM]	35µM
C/C(=N\Nc1ccc(F)cc1F)c1ccccc1O	-	-	-	-	14µM	-
C#CCN(C#N)c1nc(NCC)nc(NC(C)C)n1	-	-	-	-	-[12.7 µM]	-
